In all, about 290,000 compounds went through this assay and about 3,100 (1.1%) were called active. The entries come from a sample that favours actives as a whole. A number with no mark means an inactive call. Rule as the data show it: active = inhibition above about 16% (passing the limit was not always enough); inactive = the rest.
The compounds below were run against Neuropeptides B/W receptor type 1 (Homo sapiens) (UniProt P48145) (assay: GPR7 receptor antagonists, primary screen, cell-based, fluorescence, single concentration (AID 1861;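 also: cells stimulated with the agonist NPW; 0% = agonist with vehicle and 100% = vehicle without agonist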)). Settings: GPR7-expressing cells, fluorescence antagonist assay; at 4.4 µM; active compounds read high.
Sequence of Neuropeptides B/W receptor type 1 (Homo sapiens) (P48145 whole entry, looked up): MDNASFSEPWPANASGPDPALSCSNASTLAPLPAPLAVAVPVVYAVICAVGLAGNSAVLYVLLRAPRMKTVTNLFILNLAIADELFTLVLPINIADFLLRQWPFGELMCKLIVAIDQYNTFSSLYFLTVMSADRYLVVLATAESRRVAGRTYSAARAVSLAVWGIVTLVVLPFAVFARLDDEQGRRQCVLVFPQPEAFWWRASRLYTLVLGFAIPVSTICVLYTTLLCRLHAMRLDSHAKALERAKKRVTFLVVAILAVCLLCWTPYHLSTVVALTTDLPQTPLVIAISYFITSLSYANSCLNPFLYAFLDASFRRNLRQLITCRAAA

In order of rising inhibition:
1. Cc1cccc(N(C(=O)c2csnn2)C(C(=O)NCc2ccccc2)c2ccncc2)c1 (stereo unspecified)  -21.8%
2. CC(=O)Oc1ccc2c(=O)oc(-c3ccc([N+](=O)[O-])cc3)nc2c1  -20.8%
3. CCn1ccnc1CN(C)C(=O)c1cc(COc2ccc(-n3cncn3)cc2)on1  -16.5%
4. CCOc1ccc(C(CC(=O)O)NC(=O)Cc2ccccc2)cc1OC (stereo unspecified)  -15.8%
5. O=C(NCc1ccco1)C(c1ccncc1)N(C(=O)Cn1nnc2ccccc21)c1ccccc1 (stereo unspecified)  -15.7%
6. CC(C)NC(=O)C(c1ccc(F)cc1)N(C(=O)CCC(=O)Nc1ccccn1)c1ccccc1F (stereo unspecified)  -14.6%
7. CC(=O)N1CCN(c2ccccc2NC(=S)NC(=O)c2cc3ccccc3o2)CC1  -12.1%
8. Cc1cccc(N2CCN(C(=O)c3cc4c(=O)[nH]c5ccccc5c4n3C)CC2)c1C  -11.3%
9. O=C(NCCc1ccccn1)c1cccnc1Oc1ccc(Cl)cc1  -10.8%
10. CCc1ccc(NC(=O)Cn2nnc(C(=O)NCc3ccc(OC)cc3)c2N)cc1  -9.93%
11. Cc1nonc1NC(=O)c1oc2ccccc2c1C  -9.19%
12. CCOc1ccc(OCc2ccc(C(=O)Nc3cccc(C)n3)o2)cc1  -9.15%
13. Cc1ccccc1N1CC(C(=O)Nc2ccc3c(c2)OCO3)CC1=O (stereo unspecified)  -9.07%
14. CC(Oc1cccc(Cl)c1)C(=O)NC1CC(C)(C)NC(C)(C)C1 (stereo unspecified)  -7.54%
15. COc1ccccc1N1CCN(C(=O)c2ccc(NC3=NC4CS(=O)(=O)CC4S3)cc2)CC1 (stereo unspecified)  -7.21%
16. CCC(=O)Nc1ccc(S(=O)(=O)Nc2c(NC)c3ccccc3oc2=O)cc1  -6.83%
17. O=C(N/N=C/c1ccccc1O)C1CCCC1  -6.49%
18. O=[N+]([O-])c1cccc(/C=N/Nc2ncc(Br)cn2)c1  -6.1%
19. Cc1ccc(NC(=O)C2CC(c3ccc(F)cc3)=NO2)cc1 (stereo unspecified)  -5.41%
20. Cc1nn(C)c(Oc2ccccc2)c1[N+](=O)[O-]  -4.53%
21. O=S(=O)(Nc1ccccn1)c1ccc(Oc2ccccc2)cc1  -3.88%
22. Cc1ccc2[nH]cc(CCNC(=O)C3CCCCC3)c2c1  -3.83%
23. Cc1ccc(CNCc2ccc3c(c2)OCO3)c(C)c1  -3.64%
24. Cc1cc(C)nc(N/N=C/c2ccc([N+](=O)[O-])o2)n1  -3.49%
25. Cc1cccc(Oc2c([N+](=O)[O-])c(=O)n(C)c3ccccc23)c1  -3.17%
26. COCCNC(=O)C(c1ccc(C)o1)N(Cc1ccccc1)C(=O)Cn1nnc2ccccc21 (stereo unspecified)  -3%
27. COc1ccc(C2(C)NC(=O)N(CC(=O)c3ccc4c(c3)OCO4)C2=O)cc1 (stereo unspecified)  0.08%
28. Cc1c(CN2CCC(n3nccc3NC(=O)CCc3ccccc3)CC2)cnn1C  0.34%
29. Cc1cc(-c2ccc(S(=O)(=O)N3CCc4ccccc4C3)s2)on1  1.59%
30. COc1ccc(CCNC(=O)c2ccccc2OCc2ccccc2)cc1  1.73%
31. O=C(c1cc(COc2ccc(F)c(F)c2)on1)N1CCOCC1  1.79%
32. CCN1CCN(CCNC(=O)c2ccc(/C=C3/Sc4ccccc4N(Cc4cccc(C)c4)C3=O)cc2)CC1  3.05%
33. CS(=O)(=O)c1ccc(Cl)c(NC(=O)Nc2ccccc2)c1  4.03%
34. COc1ccc(S(=O)(=O)Nc2cccnc2)c(Cl)c1Cl  4.69%
35. Cc1cc(=O)oc(C)c1C(=O)NC1CC(C)(C)NC(C)(C)C1  6.27%
36. O=c1oc2ccccc2c(CNc2ccccc2)c1[N+](=O)[O-]  6.62%
37. O=C(c1ccc(Cl)cc1)c1cnc(Nc2ccccc2)s1  7.11%
38. O=C(NCCc1c[nH]c2ccc(Cl)cc12)c1ccc([N+](=O)[O-])cc1  7.45%
39. CCN(CC)CCCNC(=O)CCn1nc(-c2ccc(Cl)cc2)ccc1=O  11%
40. O=C(COC(=O)c1ccc(F)cc1)NCCCc1ccccc1  12.2%
41. CCNc1c(NS(=O)(=O)c2ccc(C3CCCCC3)cc2)c(=O)oc2ccccc12  12.2%
42. CC(Cc1cccs1)N(Cc1ccc(Cl)cc1)C(=O)c1ccncc1 (stereo unspecified)  14.5%
43. O=C(O)c1ccc(NC(=O)c2ccc(COc3ccc(Cl)cc3)o2)cc1  15.6%
44. CCOc1ccc(Cn2nnc(C(=O)Nc3ccc(OC)cc3OC)c2N)cc1  17.7%
45. Cn1c(Nc2ccccc2)cc(=O)n(C)c1=O  19.8%
46. COc1cccc2cc(C(N)=O)/c(=N\NC(=O)c3ccccc3)oc12  20.9%
47. COc1ccc(C(=O)CN2C(=O)NC(C)(c3ccc(C)cc3)C2=O)cc1OC (stereo unspecified)  22.6%

In the case of `Cn1c(=O)c([N+](=O)[O-])c(Oc2ccccc2)c2ccccc21`, the inhibition is reported as 101% (active).
In the case of `COc1ccccc1Oc1ccc(S(=O)(=O)Nc2cccnc2)cc1`, the inhibition is reported as 27.5% (active).
For `Cc1cc(OC(C)C(=O)NC2CC(C)(C)NC(C)(C)C2)c2c(C)cc(=O)oc2c1` (stereo unspecified), the inhibition was 27.1% (active).
`CCN1/C(=C/c2ccc3ccc(C)cc3[n+]2CC)Sc2ccccc21` was tested, and the inhibition was 38.4% (active).
`CCN1/C(=C\c2ccc3ccccc3[n+]2CC)Sc2cc(C)ccc21` was tested, and the inhibition was 34.1% (active).
In the case of `COc1ccccc1N(C(=O)Cn1nnc2ccccc21)C(C(=O)NCc1ccco1)c1ccc(C)o1` (stereo unspecified), the inhibition is reported as 27% (active).
`C=CCC1(CC=C)CCCN1C(=O)c1cc(COc2ccc(-n3cncn3)cc2)on1` was tested, and the inhibition was 29.1% (active).
`O=C(Nc1ccccc1)c1nnsc1S(=O)(=O)c1ccc(Cl)cc1` was tested, and the inhibition was 42.6% (active).
In the case of `Cc1cc(OCc2ccc(C(=O)Nc3ccc(C(=O)O)cc3)o2)ccc1Cl`, the inhibition is reported as 38% (active).
`COc1cc(NC(=O)CN2C(=O)NC(C)(c3ccc(OC(F)F)cc3)C2=O)cc(OC)c1OC` (stereo unspecified) was tested, and the inhibition was 25.8% (active).
For `CCOc1ccc(Cn2nnc(C(=O)NCc3ccccc3)c2N)cc1`, the inhibition was 35.9% (active).
For `CCOc1ncccc1C(=O)NCCc1ccc(OC)cc1`, the inhibition was 24.6% (active).
`Cc1ccc2[nH]cc(CCNC(=O)c3ccc([N+](=O)[O-])cc3)c2c1` was tested, and the inhibition was 25% (active).
For `O=C(Nc1ccc2c(c1)OCO2)C1CC(c2c(F)cccc2Cl)=NO1` (stereo unspecified), the inhibition was 29% (active).
